In the supplement of paper PMC4466140:

Legend:
Assay in all cases: SPOT peptide array binding signal intensity (averaged, normalized) (arbitrary units (background-subtracted, floor 0; scale differs between SH3 domains)); higher = stronger binding of the SH3 domain to the peptide
CaNbp2 = target: CaNbp2
How it was run: (§1)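 GST-fused SH3 domains, from four yeast species, were produced in E. coli BL21(DE3) and captured on glutathione Sepharose. Membranes of cellulose carrying synthetic 15-mer peptides, in which cysteines had been replaced by serines, were exposed to each domain at 10 μg/ml overnight at 4°C in TBS-based blocking buffer. After anti-GST antibody, an HRP anti-mouse secondary and luminol, spots were imaged and quantified using Genespotter. Binding signal is normalized and background-subtracted spot intensity, averaged over replicates, in arbitrary units that differ between domains.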

CaRvs167 = target: CaRvs167
How it was run: as §1

CaRvs167-3 = target: CaRvs167-3
How it was run: as §1

CaSho1 = target: CaSho1
How it was run: as §1

CaSla1-D1-D2 = target: CaSla1-D1-D2
How it was run: as §1

CaSla1-D3 = target: CaSla1-D3
How it was run: as §1

ScAbp1 = target: ScAbp1
How it was run: as §1

ScBbc1 = target: ScBbc1
How it was run: as §1

ScBem1-D1 = target: ScBem1-D1
How it was run: as §1

ScBzz1-D1 = target: ScBzz1-D1
How it was run: as §1

ScBzz1-D2 = target: ScBzz1-D2
How it was run: as §1

ScCyk3 = target: ScCyk3
How it was run: as §1

ScFus1 = target: ScFus1
How it was run: as §1

ScHof1 = target: ScHof1
How it was run: as §1

ScHse1 = target: ScHse1
How it was run: as §1

ScLsb1 = target: ScLsb1
How it was run: as §1

ScLsb2 = target: ScLsb2
How it was run: as §1

ScLsb3 = target: ScLsb3
How it was run: as §1

ScLsb4 = target: ScLsb4
How it was run: as §1

ScMyo3 = target: ScMyo3
How it was run: as §1

ScMyo5 = target: ScMyo5
How it was run: as §1

ScNbp2 = target: ScNbp2
How it was run: as §1

ScPex13 = target: ScPex13
How it was run: as §1

ScRvs167 = target: ScRvs167
How it was run: as §1

ScSho1 = target: ScSho1
How it was run: as §1

ScSla1-D1-D2 = target: ScSla1-D1-D2
How it was run: as §1

ScSla1-D3 = target: ScSla1-D3
How it was run: as §1

SpAbp1-D1 = target: SpAbp1-D1
How it was run: as §1

SpBbc1 = target: SpBbc1
How it was run: as §1

SpBzz1-D1 = target: SpBzz1-D1
How it was run: as §1

SpBzz1-D2 = target: SpBzz1-D2
How it was run: as §1

SpCyk3 = target: SpCyk3
How it was run: as §1

SpHof1 = target: SpHof1
How it was run: as §1

SpHof1-2 = target: SpHof1-2
How it was run: as §1

SpHof1-3 = target: SpHof1-3
How it was run: as §1

SpHse1 = target: SpHse1
How it was run: as §1

SpLsb1 = target: SpLsb1
How it was run: as §1

SpLsb4 = target: SpLsb4
How it was run: as §1

SpMyo1 = target: SpMyo1
How it was run: as §1

SpNbp2 = target: SpNbp2
How it was run: as §1

SpPex13 = target: SpPex13
How it was run: as §1

SpRvs167 = target: SpRvs167
How it was run: as §1

SpSla1-D1-D2 = target: SpSla1-D1-D2
How it was run: as §1

SpSla1-D3 = target: SpSla1-D3
How it was run: as §1

AgAbp1 = target: AgAbp1
How it was run: as §1

AgBbc1 = target: AgBbc1
How it was run: as §1

AgBem1-D1 = target: AgBem1-D1
How it was run: as §1

AgBzz1-D1 = target: AgBzz1-D1
How it was run: as §1

AgBzz1-D2 = target: AgBzz1-D2
How it was run: as §1

AgCyk3 = target: AgCyk3
How it was run: as §1

AgFus1 = target: AgFus1
How it was run: as §1

AgHof1 = target: AgHof1
How it was run: as §1

AgHse1 = target: AgHse1
How it was run: as §1

AgLsb1 = target: AgLsb1
How it was run: as §1

AgLsb4 = target: AgLsb4
How it was run: as §1

AgMyo5 = target: AgMyo5
How it was run: as §1

AgNbp2 = target: AgNbp2
How it was run: as §1

AgRvs167 = target: AgRvs167
How it was run: as §1

AgSho1 = target: AgSho1
How it was run: as §1

AgSla1-D1-D2 = target: AgSla1-D1-D2
How it was run: as §1

AgSla1-D3 = target: AgSla1-D3
How it was run: as §1

CaAbp1-D1 = target: CaAbp1-D1
How it was run: as §1

CaAbp1-D2 = target: CaAbp1-D2
How it was run: as §1

CaBbc1 = target: CaBbc1
How it was run: as §1

CaBem1-D1 = target: CaBem1-D1
How it was run: as §1

CaBzz1-D1 = target: CaBzz1-D1
How it was run: as §1

CaBzz1-D2 = target: CaBzz1-D2
How it was run: as §1

CaCyk3 = target: CaCyk3
How it was run: as §1

CaFus1 = target: CaFus1
How it was run: as §1

CaHof1 = target: CaHof1
How it was run: as §1

CaHse1 = target: CaHse1
How it was run: as §1

CaLsb1 = target: CaLsb1
How it was run: as §1

CaLsb4 = target: CaLsb4
How it was run: as §1

CaMyo5 = target: CaMyo5
How it was run: as §1

B1: unnamed (peptide)
chain: LLGRKRPVMERVVDI
SPOT peptide array binding signal intensity (CaNbp2): 595 | SPOT peptide array binding signal intensity (CaRvs167): 14.8 | SPOT peptide array binding signal intensity (CaRvs167-3): 1.75 | SPOT peptide array binding signal intensity (CaSho1): 374 | SPOT peptide array binding signal intensity (CaSla1-D1-D2): 154 | SPOT peptide array binding signal intensity (CaSla1-D3): 150 | SPOT peptide array binding signal intensity (ScAbp1): 33 | SPOT peptide array binding signal intensity (ScBbc1): 5.5 | SPOT peptide array binding signal intensity (ScBem1-D1): 3 | SPOT peptide array binding signal intensity (ScBzz1-D1): 29.5 | SPOT peptide array binding signal intensity (ScBzz1-D2): 24.5 | SPOT peptide array binding signal intensity (ScCyk3): 31.5 | SPOT peptide array binding signal intensity (ScFus1): 163 | SPOT peptide array binding signal intensity (ScHof1): 1 | SPOT peptide array binding signal intensity (ScHse1): 552 | SPOT peptide array binding signal intensity (ScLsb1): 13.2 | SPOT peptide array binding signal intensity (ScLsb2): ≤ 0 | SPOT peptide array binding signal intensity (ScLsb3): 140 | SPOT peptide array binding signal intensity (ScLsb4): 27.5 | SPOT peptide array binding signal intensity (ScMyo3): 4 | SPOT peptide array binding signal intensity (ScMyo5): 1.5 | SPOT peptide array binding signal intensity (ScNbp2): 254 | SPOT peptide array binding signal intensity (ScPex13): 53.5 | SPOT peptide array binding signal intensity (ScRvs167): 7.67 | SPOT peptide array binding signal intensity (ScSho1): 412 | SPOT peptide array binding signal intensity (ScSla1-D1-D2): 158 | SPOT peptide array binding signal intensity (ScSla1-D3): 78.5 | SPOT peptide array binding signal intensity (SpAbp1-D1): ≤ 0 | SPOT peptide array binding signal intensity (SpBbc1): 5.5 | SPOT peptide array binding signal intensity (SpBzz1-D1): 158 | SPOT peptide array binding signal intensity (SpBzz1-D2): ≤ 0 | SPOT peptide array binding signal intensity (SpCyk3): 1 | SPOT peptide array binding signal intensity (SpHof1): 104 | SPOT peptide array binding signal intensity (SpHof1-2): 9.5 | SPOT peptide array binding signal intensity (SpHof1-3): 29.5 | SPOT peptide array binding signal intensity (SpHse1): 470 | SPOT peptide array binding signal intensity (SpLsb1): 0.5 | SPOT peptide array binding signal intensity (SpLsb4): 140 | SPOT peptide array binding signal intensity (SpMyo1): 5 | SPOT peptide array binding signal intensity (SpNbp2): 99.5 | SPOT peptide array binding signal intensity (SpPex13): 16 | SPOT peptide array binding signal intensity (SpRvs167): 14.3 | SPOT peptide array binding signal intensity (SpSla1-D1-D2): ≤ 0 | SPOT peptide array binding signal intensity (SpSla1-D3): 35

B2: unnamed (peptide)
chain: PSRRDSLSIPRAVDA
SPOT peptide array binding signal intensity (AgAbp1): ≤ 0 | SPOT peptide array binding signal intensity (AgBbc1): 41.5 | SPOT peptide array binding signal intensity (AgBem1-D1): 56 | SPOT peptide array binding signal intensity (AgBzz1-D1): 17 | SPOT peptide array binding signal intensity (AgBzz1-D2): 30 | SPOT peptide array binding signal intensity (AgCyk3): ≤ 0 | SPOT peptide array binding signal intensity (AgFus1): 5 | SPOT peptide array binding signal intensity (AgHof1): 10 | SPOT peptide array binding signal intensity (AgHse1): 14.5 | SPOT peptide array binding signal intensity (AgLsb1): 13.5 | SPOT peptide array binding signal intensity (AgLsb4): 2.5 | SPOT peptide array binding signal intensity (AgMyo5): ≤ 0 | SPOT peptide array binding signal intensity (AgNbp2): 6 | SPOT peptide array binding signal intensity (AgRvs167): 1.67 | SPOT peptide array binding signal intensity (AgSho1): ≤ 0 | SPOT peptide array binding signal intensity (AgSla1-D1-D2): 0.5 | SPOT peptide array binding signal intensity (AgSla1-D3): 0.5 | SPOT peptide array binding signal intensity (CaAbp1-D1): ≤ 0 | SPOT peptide array binding signal intensity (CaAbp1-D2): 25 | SPOT peptide array binding signal intensity (CaBbc1): 354 | SPOT peptide array binding signal intensity (CaBem1-D1): 4 | SPOT peptide array binding signal intensity (CaBzz1-D1): 123 | SPOT peptide array binding signal intensity (CaBzz1-D2): 93 | SPOT peptide array binding signal intensity (CaCyk3): 3 | SPOT peptide array binding signal intensity (CaFus1): 65 | SPOT peptide array binding signal intensity (CaHof1): 1 | SPOT peptide array binding signal intensity (CaHse1): ≤ 0 | SPOT peptide array binding signal intensity (CaLsb1): ≤ 0 | SPOT peptide array binding signal intensity (CaLsb4): ≤ 0 | SPOT peptide array binding signal intensity (CaMyo5): 1.5 | SPOT peptide array binding signal intensity (CaNbp2): 28.5 | SPOT peptide array binding signal intensity (CaRvs167): 0.5 | SPOT peptide array binding signal intensity (CaRvs167-3): 1 | SPOT peptide array binding signal intensity (CaSho1): 8 | SPOT peptide array binding signal intensity (CaSla1-D1-D2): ≤ 0 | SPOT peptide array binding signal intensity (CaSla1-D3): 1.25 | SPOT peptide array binding signal intensity (ScAbp1): ≤ 0 | SPOT peptide array binding signal intensity (ScBbc1): 8.5 | SPOT peptide array binding signal intensity (ScBem1-D1): 57 | SPOT peptide array binding signal intensity (ScBzz1-D1): 22 | SPOT peptide array binding signal intensity (ScBzz1-D2): 19 | SPOT peptide array binding signal intensity (ScCyk3): 2 | SPOT peptide array binding signal intensity (ScFus1): ≤ 0 | SPOT peptide array binding signal intensity (ScHof1): ≤ 0 | SPOT peptide array binding signal intensity (ScHse1): ≤ 0 | SPOT peptide array binding signal intensity (ScLsb1): ≤ 0 | SPOT peptide array binding signal intensity (ScLsb2): 3.5 | SPOT peptide array binding signal intensity (ScLsb3): 4 | SPOT peptide array binding signal intensity (ScLsb4): 11.5 | SPOT peptide array binding signal intensity (ScMyo3): 0.5 | SPOT peptide array binding signal intensity (ScMyo5): 4.5 | SPOT peptide array binding signal intensity (ScNbp2): 1 | SPOT peptide array binding signal intensity (ScPex13): 1 | SPOT peptide array binding signal intensity (ScRvs167): ≤ 0 | SPOT peptide array binding signal intensity (ScSho1): 14 | SPOT peptide array binding signal intensity (ScSla1-D1-D2): ≤ 0 | SPOT peptide array binding signal intensity (ScSla1-D3): 22.2 | SPOT peptide array binding signal intensity (SpAbp1-D1): 8 | SPOT peptide array binding signal intensity (SpBbc1): 3 | SPOT peptide array binding signal intensity (SpBzz1-D1): 116
